According to PubChem BioAssay AID504332 (National Center for Advancing Translational Sciences (NCATS), 2011):
About 31,000 (8.9%) of roughly 350,000 compounds were called active. Not shown: some 15% with an inconclusive outcome. The list comes from a sample in which actives are over-represented; it also holds similar structures and randomly drawn compounds. Values without a mark were called inactive. Calls come from the whole dose curve; as a rule, active = well fitted inhibition curve with a large enough effect; inconclusive = small, poorly fitted or top-dose-only effect; inactive = no such curve, though single readings can be large or run the other way.

Each compound was assayed against Histone-lysine N-methyltransferase EHMT2 (Homo sapiens) (UniProt Q96KQ7) (assay: qHTS Assay for Inhibitors of Histone Lysine Methyltransferase G9a). Details: G9a H3K9 monomethylation, AlphaScreen, 2 h; series mostly up to 59 µM; activity, negative = inhibition: at the top concentration.
Sequence of Histone-lysine N-methyltransferase EHMT2 (Homo sapiens) (Q96KQ7 913-1193 limits assumed): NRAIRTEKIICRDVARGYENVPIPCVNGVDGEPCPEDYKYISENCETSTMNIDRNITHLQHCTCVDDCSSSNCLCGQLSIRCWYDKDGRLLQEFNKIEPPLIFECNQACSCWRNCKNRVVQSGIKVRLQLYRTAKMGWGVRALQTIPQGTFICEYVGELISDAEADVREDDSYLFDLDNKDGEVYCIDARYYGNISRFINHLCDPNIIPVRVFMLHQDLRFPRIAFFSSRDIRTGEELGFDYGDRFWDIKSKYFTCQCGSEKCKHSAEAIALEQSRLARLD
Summary of the method: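 Readings reflect AlphaScreen signal from monomethyl-H3K9 antibody detection. HMT at 20 nM; substrate b-H3K9 500 nM; cofactor SAM 20 uM; 2 h RT reaction; compounds tested as titrations in qHTS with 15 min preincubation.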
% is set by controls: 0 for no effect and ±100 for the full control effect; potency is the fitted concentration of half-maximal effect.
Note: nearly all actives have a fitted effect of over 75% in size.

| Structure (SMILES) | activity, negative = inhibition | Potency |
| --- | --- | --- |
| COC(=O)N1CCC2(CCCN(Cc3ccccc3OC)C2)CC1 | 2.95% [at 12.7 µM] |  |
| CCCC(=O)N(CCN1CCOCC1)c1nc2ccc(OCC)cc2s1 | 2.94% |  |
| CCC(=O)N1CCc2cc(S(=O)(=O)NCCC(=O)Nc3cccc(C)c3C)ccc21 | -36.9% |  |
| Nc1ncc(S(=O)(=O)Nc2ccc(OC(F)(F)F)cc2)cn1 | 1.47% |  |
| O=C(Cn1cc(SCc2cccc(Cl)c2)c2ccccc21)N1CCCCC1 | 2.69% |  |
| CCOC(=O)c1ccc(Nc2cc(C)nc3nc(C)nn23)cc1 |  | 79.4 µM (active) |
| O=c1/c(=C/c2ccc(CNS(=O)(=O)c3ccccc3)o2)sc2n1CCN=2 |  | 39.8 µM (active) |
| CSc1ccc(S(=O)(=O)NCc2ccc(Cl)cc2)cc1 | 15.9% [at 12.7 µM] |  |
| Oc1ccc2ccccc2c1N=Nc1nccs1 | 12.3% [at 0.501 µM] |  |
| O=C(Nc1ccc(Br)cc1)c1cc2nc(-c3ccccc3)cc(-c3ccccc3)n2n1 | 29.5% |  |
| COc1cc2c(cc1OC)C(COc1ccc(F)cc1)N(C(=O)c1ccccc1F)CC2 (configuration not stated) | -0.587% |  |
| Cc1ccc(NC(=O)CSc2nc(=O)n(CCN(C)C)c3c2CCCC3)c(C)c1 | 6.7% [at 0.501 µM] |  |
| CC(=O)Nc1ccc(S(=O)(=O)N2CCN(S(=O)(=O)c3cccs3)CC2)cc1 | -24.6% [at 102 µM] |  |
| CC(C)(C)c1nc(NCC2CCCO2)c2nnn(Cc3ccccc3)c2n1 (configuration not stated) | 3.94% [at 102 µM] |  |
| COCCNC(=O)c1ccc2c(c1)N=C(C)c1cc(C)ccc1S2 | -33.8% |  |
| Cc1cccc(N2CCN(C(=O)c3cc4c(=O)oc5ccccc5c4s3)CC2C)c1 (configuration not stated) | -6.57% |  |
| O=C(COC(=O)Cc1ccc(F)cc1)Nc1cc(S(=O)(=O)N2CCOCC2)ccc1N1CCCC1 | -1.2% |  |
| Cc1ccc2[nH]c3c(=O)n(CC(=O)NC(C)C)ncc3c2c1 | -25.7% |  |
| CCN1C(=NCCc2cccnc2)N[C@@H](c2ccccc2)C(C(=O)OC)=C1C |  | 44.7 µM (active) |
| COc1ccc(OCCCn2c(C3CC(=O)N(c4ccc(F)cc4)C3)nc3ccccc32)cc1 (configuration not stated) | -22.6% |  |
| Cc1ccc(C)n1-c1nnc(N2CCC(C(=O)NCc3ccccc3Cl)CC2)s1 | 3.86% |  |
| Cn1nc(-c2ccccc2)c(-c2ccccc2)c(C(=O)Nc2ccc(S(N)(=O)=O)cc2)c1=O | -38.6% |  |
| O=C(Cc1ccc2c(c1)CCCC2)Nc1ccccc1Cl |  | 44.7 µM (active) |
| Cc1ccc2[nH]c(=O)c(CN(CCCN(C)C)C(=O)Nc3cccc(Cl)c3)cc2c1 | 9.59% |  |
| CC1(c2ccccc2)NC(=O)N(CC(=O)Nc2cc(Cl)ccc2N2CCOCC2)C1=O (configuration not stated) | 22.3% [at 0.501 µM] |  |

| Structure (SMILES) | activity, negative = inhibition | Potency |
| --- | --- | --- |
| O=C(COc1cccc2c1CCNC2=O)NC1CCCCC1 | 8.64% [at 0.501 µM] |  |
| CC(O)c1ccc(OCCN(C)c2ccccn2)cc1 (configuration not stated) | -1.26% [at 2.33 µM] |  |
| Cc1nn(C(C)C(=O)Nc2ccc(C(C)C)cc2)c(=O)c2c1sc1ccccc12 (configuration not stated) | 3.76% |  |
| Cc1nnc(SCC2=C(C(=O)O)N3C(=O)C(NC(=O)Cn4nc(C)c(Cl)c4C)C3SC2)s1 (configuration not stated) |  | 31.6 µM (active) |
| C=CCNC(=O)CSc1nc2sc(C)c(C)c2c(=O)[nH]1 | -15.5% [at 102 µM] |  |
| C/C(=N/NC(=O)C1COc2ccccc2O1)c1ccco1 (configuration not stated) | 0.125% |  |
| COc1ccc(CNC(=O)COc2ccccc2C(=O)c2cnn(-c3ccccc3)c2)cc1OC | 13.3% [at 12.7 µM] |  |
| CCc1ccc(S(=O)(=O)c2nnn3c2nc(NCc2ccccc2OC)c2cc(Cl)ccc23)cc1 | -2.21% |  |
| Nc1ccc(Nc2cc(O)c3ncccc3c2)cc1 |  | 1.58 µM (active) |
| CCN(CC)c1ccc(/C=N/NC(=O)CNC(=O)c2cccs2)cc1 |  | 50.1 µM (active) |
| CCS(=O)(=O)Nc1cc(C(=O)OC)ccc1C(=O)OC |  | 2.82 µM (active) |
| Cc1cc(NC(=O)CCN2CCN(Cc3ccccc3)CC2)ccc1Br |  | 44.7 µM (active) |
| O=C(CCNC(=O)c1ccc(Br)cc1)NCCCc1ccccc1 | 6.39% [at 102 µM] |  |
| COc1ccc(Cl)cc1NC(=O)CCn1c(=O)c2cccn2c2ccccc21 | -4.8% |  |
| Cc1cc(C)c(S(=O)(=O)n2cc(C(C)C(N)C(=O)O)c3ccccc32)c(C)c1 (configuration not stated) | 11.6% [at 12.7 µM] |  |
| COc1cc(/C=N/n2c(C)n[nH]c2=S)ccc1OCc1ccccc1 |  | 2.24 µM (active) |
| Oc1ccc(-c2[nH]ncc2-c2nc3ccccc3s2)c(O)c1 | -10.1% [at 102 µM] |  |
| COc1ccc(C)cc1N(CC(=O)N1CCC(C)CC1)S(=O)(=O)c1ccc(C)cc1 | -37.9% |  |
| CC1=CC(C)(C)NC(=S)N1c1ccccc1 | 13.4% [at 102 µM] |  |
| CCOc1ccc(CCNC(=O)CN(c2ccc(C)cc2)S(=O)(=O)N(C)C)cc1OCC | 5.66% |  |
| Cc1cc(C)c(NC(=O)Cn2c(SCC(=O)NCc3ccccc3)nc3ccccc32)c(C)c1 | 4.9% |  |
| CCOc1ccc(NC(=O)CSc2nncn2C)cc1 | 0.64% [at 102 µM] |  |
| O=C(c1ccc(Oc2ccc(Cl)cc2)c([N+](=O)[O-])c1)N1CCCC1 | -2.93% [at 102 µM] |  |
| NC1=NC(c2cc(F)cc(F)c2)n2c(nc3ccccc32)N1 (configuration not stated) | -45.3% |  |
| COC(=O)CNC(c1ccccc1Cl)c1cc(Br)ccc1NC(=O)CCN1CCOCC1 (configuration not stated) |  | 39.8 µM (active) |

| Structure (SMILES) | activity, negative = inhibition | Potency |
| --- | --- | --- |
| CCOC(=O)C1CCN(C(=O)c2cccc(S(=O)(=O)N(CC)c3ccccc3)c2)CC1 | -14.3% [at 12.7 µM] |  |
| NS(=O)(=O)c1ccc(CCNC(=O)CN2C(=O)c3ccccc3S2(=O)=O)cc1 | -0.171% [at 102 µM] |  |
| O=C(NCCc1ccc(F)cc1)c1ccc2nccnc2c1 | -12.4% [at 12.7 µM] |  |
| CN(CCc1ccccn1)C1CCCN(S(=O)(=O)c2ccccc2Cl)C1 (configuration not stated) | -5.52% [at 102 µM] |  |
| CCn1c(SCC(=O)N/N=C/C=C/c2ccccc2[N+](=O)[O-])nnc1-c1ccccc1 |  | 39.8 µM (active) |
| O=C(Nc1cccc(-c2nc3ccccc3o2)c1)c1cccc(Br)c1 | -4.65% |  |
| O=C1CC[C@H](O)CCN1[C@H](CSc1ccc(Br)cc1)Cc1ccccc1 | 11.1% [at 2.33 µM] |  |
| O=c1oc2ccc(C#CC3(O)CCCCC3)cc2cc1-n1cc(-c2ccsc2)nn1 | -0.586% [at 0.501 µM] |  |
| CCC(C(=O)Nc1ccc(C(C)C)cc1)c1ccccc1 (configuration not stated) | -0.762% [at 102 µM] |  |
| COc1ccc(-c2c(-c3ccc(OC)cc3O)nc(C)nc2C(F)(F)F)cc1 | 0.626% [at 102 µM] |  |
| CCOC(=O)N1CCN(CCC(=O)Nc2ccccc2)CC1 | -0.171% [at 0.501 µM] |  |
| Cc1ccc(NC(=O)CN2C(=O)CC(C)Sc3ccccc32)c(C)c1 (configuration not stated) | -3.84% |  |
| Cc1nnc(N2CCCC(C(=O)NCCN(C)C)C2)c2nn(-c3ccccc3)c(C)c12 (configuration not stated) | -30.8% |  |
| CC1CN(C(=O)N2CCC(C(=O)NCc3cccs3)CC2)c2ccccc2O1 (configuration not stated) | 5.28% |  |
| Cc1ncc(CO)c(/C=N/NC(=O)c2cccc(S(=O)(=O)N3CCCC3)c2)c1O | 25% [at 102 µM] |  |
| CCCc1[nH]nc2c1C(c1c(C)nn(-c3ccccc3)c1Cl)C(C#N)=C(N)O2 (configuration not stated) | -26.6% [at 12.7 µM] |  |
| CCOc1cccc2cc(-c3cn4c(n3)sc3cc(C)ccc34)c(=O)oc12 | -3.75% |  |
| Cc1ccc(-c2nn(CCC(=O)Nc3ccc(OC(F)(F)F)cc3)c(=O)c3ccccc23)cc1 | 1.21% |  |
| CCN(CC)c1ccc(NC(=O)CN2CCN(c3ccccn3)CC2)cc1 |  | 44.7 µM (active) |
| Cc1nc2ccccc2c(C)c1C(=O)c1ccc(F)cc1 |  | 50.1 µM (active) |
| CCCCOc1ccc(CN2C(=O)C(=O)c3cc(Br)cc(C)c32)cc1OC |  | 6.31 µM (active) |
| C/C(=N\NC(=O)CC(C)C)c1c(C(F)(F)F)[nH]n(-c2nc3ccccc3s2)c1=O | -30.7% [at 102 µM] |  |
| CCOc1cc(N2CCOCC2)c(OCC)cc1NC(=O)COC(=O)[C@H](Cc1c[nH]c2ccccc12)NC(C)=O | -12.3% |  |
| Cc1ccc(CCNC(=O)c2ccc(CS(=O)(=O)Cc3cccc(C)c3)o2)cc1 | 9.17% |  |
| O=S(=O)(NCc1ccc(Cl)cc1Cl)c1cccs1 | 14.7% [at 0.501 µM] |  |

| Structure (SMILES) | activity, negative = inhibition | Potency |
| --- | --- | --- |
| Cc1ccsc1C(=O)OCC(=O)Nc1cccc(F)c1 | 19.6% [at 12.7 µM] |  |
| C=CCn1c(SCc2csc(C)n2)nc2scc(-c3ccc(C)o3)c2c1=O |  | 10 µM (active) |
| O=C(COC(=O)c1ccccc1F)Nc1cc(S(=O)(=O)N2CCOCC2)ccc1N1CCCC1 |  | 35.5 µM (active) |
| Cc1ccc(N2C(=O)C3C(c4ccccc4)(C2=O)C3(c2ccccc2)c2ccccc2)cc1 (configuration not stated) | 28.9% [at 12.7 µM] |  |
| Cc1ccc(C(=O)CN2C(=O)NC3(CCc4ccccc43)C2=O)c(C)c1 (configuration not stated) | 3.17% [at 102 µM] |  |
| CCCCN(C)C(=O)C1CCN(Cc2ccccn2)CC1 |  | 5.62 µM (active) |
| CCOC(=O)C1CCCN(C(=O)Cn2ncc3c(C)n(Cc4ccc(F)cc4)c(C)c3c2=O)C1 (configuration not stated) | 13% |  |
| CCOC(=O)C1=C(COC(=O)[C@H](C)NS(=O)(=O)c2ccccc2F)NC(=O)NC1C (some centres not stated) | 20.6% [at 2.33 µM] |  |
| CCc1ccc(NC(=O)CN2CCSc3ccc(S(=O)(=O)N4CCCC4)cc32)cc1 | -29.8% |  |
| COC(=O)C1=C(C(=O)OC)C(c2cc([N+](=O)[O-])ccc2O)c2sc(=O)[nH]c2S1 (configuration not stated) |  | 44.7 µM (active) |
| O=C(Cc1ccc([N+](=O)[O-])cc1)Nc1ccc(C(=O)N2CCOCC2)cc1 | -23% [at 102 µM] |  |
| O=C(Nc1cccc(Cl)c1Cl)c1ccccc1NC(=O)C1CC=CCC1C(=O)O (configuration not stated) | -46.5% [at 102 µM] |  |
| COc1ccc(CCNCc2c(C(=O)O)c(C)n(Cc3cccc(C)c3)c2C)cc1OC | 0.213% |  |
| CC(Oc1ccccc1)C(=O)Nc1oc(-c2ccco2)c(-c2ccco2)c1C#N (configuration not stated) |  | 28.2 µM (active) |
| Cc1cccc(C)c1NC(=O)COC(=O)c1c(C)nn(-c2ccccc2)c1C |  | 11.2 µM (active) |
| COc1ccccc1CC(=O)NCCc1c[nH]c2ccccc12 | -1.18% [at 102 µM] |  |
| COc1cc(OC)c(NC(=O)c2nc(-c3ccncc3)no2)cc1Cl | 6.69% |  |
| COc1cc(C(=O)Nc2ncccc2C)ccc1OCC(=O)N1CCOCC1 | 19.4% |  |
| COC(=O)[C@]1(C)CCC[C@@]2(C)C3CC[C@]4(OC(C)=O)C[C@@]3(CCC21)CC4=NO (some centres not stated) | 3.11% [at 0.501 µM] |  |
| Cc1c(NC(=S)NCc2ccc(F)cc2)cccc1[N+](=O)[O-] |  | 39.8 µM (active) |
| CN(C)S(=O)(=O)c1ccc(C(=O)N(Cc2cccnc2)c2nc3c(F)cc(F)cc3s2)cc1 | -4.21% |  |
| CCN1CCN(c2nc(Nc3cc(OC)ccc3OC)nc(Nc3cc(OC)ccc3OC)n2)CC1 | -48.8% |  |
